First the molecules themselves.
B1: ENSMUSG00000032194.167|Kank2 (ssRNA)
RNA: GGGAGUUCUACAGUCCGACGAUCGCUUCGAUAUCCGCAUGCUAAGAGUAAACAGAGACUGUGAUACUGACCAAGUACAGGCGCUCGCUAUGAAGCCCAUAUGUUCCUGAUUAAGAGCUGGCUGGCCUCAGAGCACUCCCAGAACUAGCUUAAAGUGACAGGCUUUGCUGAAAUCCAAAGGGACAAAAGAGUAGUUUUAUGUUUGUGUGUUUGUUUUUAAUGCCCUGGAGCUCCUGCUGGUGACAGGAGAGACAGACAGGCUGCACCUUUCUCUAACUGGGGUUCCUUUCUGGCCCCAGGAUCUCUCUUGCGGUCGCACUAGUGUGGAAUUCUCGGGUGUCAAGG
B2: ENSMUSG00000061578.337|Ksr2|72:76 (ssRNA)
RNA: GGGAGUUCUACAGUCCGACGAUCGCUUCGAUAUCCGCAUGCUAACCAGUCACCUGCCUCCCAGGGUUCUGCCUUGCCCUUAAGCUAGGGUCCUUCAAGCAUCCACAGACUUAGACACACGUGGUAACAUGCUUGUAAUCCUGGCACUCUGGAGGCUGAGGCAGGAGGAUAACAAGUCUAGACUAUAUAUGAUUUCUGAGGGUCUGUUAGUGAAUAAGUACCUGGAUGACAUGGGACAAGUCCCAGCCUUCCCUGCUCCUGCGCUGCUCUUCCUCUUAUGGGAUAGGGUCUAGGUCAAAUGUCACUCUUGCGGUCGCACUAGUGUGGAAUUCUCGGGUGUCAAGG
B3: ENSMUSG00000061578.1309|Ksr2 (ssRNA)
RNA: GGGAGUUCUACAGUCCGACGAUCGCUUCGAUAUCCGCAUGCUAUCUGCACCCAACUGAAUCUCCCACCCUCAAGUGUACCUCUCAGGAUAUCCCCAGGCACACGAAGAUGGAAUGGAAAGCCAGUGGGUAUCUCCCACCCACUUAGAUGCUGAUGGCCUGGGACUAUAAACAGGGACAGUUGGGUCUCCUAAGGAAUAGCUUCCAGGUCCAGGAUGCUGGCAUCUCCCAGAGAGAACUCCAUCCCCUGACCACCAAGGCCUUUGUAGAAGCAGGAAUCUCUUCCUCCUGUCCCACAGCCCCCACUCUUGCGGUCGCACUAGUGUGGAAUUCUCGGGUGUCAAGG
B4: ENSMUSG00000029636.197|Wasf3 (ssRNA)
RNA: GGGAGUUCUACAGUCCGACGAUCGCUUCGAUAUCCGCAUGCUAGACUUCCCCUCUCCUGCCCUGAUCCUUUUUACCAAAUGGCGAUUCCAUAGUCCUGGCUGAGGCAGGGGCUCAAAGUCCAGUGUCUGCUUUGCAAUUCUGGAAGGACAGCUGCUUAUUUAAAUAAGUCUGUGAUAUCCGCAGGCUUGGGUUACAGGGAGGACCUUGCAGAGGGACCAGGACACUGCCUUCCCUUAGGUGCAUUAUUUACGUGGCCUGCAGCUCUUAAUAUCUCUCACUGUUUAUGAAAAGAAAGAUUCAGACUCUUGCGGUCGCACUAGUGUGGAAUUCUCGGGUGUCAAGG
B5: ENSMUSG00000029636.77|Wasf3 (ssRNA)
RNA: GGGAGUUCUACAGUCCGACGAUCGCUUCGAUAUCCGCAUGCUAAAGAUCACUGGCUGUGUGUCUCAGUGAUGUCUUCCAACCAGUGGGUGAUACGUUUUCCUGUUUCUUCCCUUUGCAAAUUGAAUUCCAGGUAGAUAUGGUUGUAGAGGGGAAAGUUUAACAAAUCAGAAUGAAAUGUUUGUCUGUUUGCACACUGGGCCUGGUGGCCUCCAAGGAAAUGUGUACGAUCGUUUGCUUUCUCUAUCUUGGCGCUUGCAACCGAGAGCGGCCAUUUUUAUGAGGGGAGCCCUGUGGGUACUCAUCUCUUGCGGUCGCACUAGUGUGGAAUUCUCGGGUGUCAAGG
B6: ENSMUSG00000090935.714|Synj2bp (ssRNA)
RNA: GGGAGUUCUACAGUCCGACGAUCGCUUCGAUAUCCGCAUGCUAAGAGCUCUGCUCUCUGAGCAUCUGCCCCAGAUACAGAGGCAGAGUAUGAAGUGGAACAUUGUUUUAUUCCUAGGUGCUCAGGACAGACUGAUCAACCUCCAGUAACAUAUGUGGUUAGUAAGUGCUUCAGCUUGUGUAGCCAUUAAUAACCAAGUCAUAGGAUUGUGAAUCUAAAAUACUCCUGGGUAAAAUUUGUAUUAGAAUGGAAAAAAAAAUGAGGGUCAGAAAGGUGAGCUAACUUCAAGUUAGAUACUCCCCUCCUCUUGCGGUCGCACUAGUGUGGAAUUCUCGGGUGUCAAGG
B7: ENSMUSG00000061578.632|Ksr2|56:60;95:99 (ssRNA)
RNA: GGGAGUUCUACAGUCCGACGAUCGCUUCGAUAUCCGCAUGCUAUAGAGGGGACGGACAGCUCCCUGACCCUGGAUGGCCAGGAAUGGUGCUAGCUAGGCACACAGCCAAGCCCUUGAGGCUACUGUGAGUUAUGAGAACACACCAACCCUCAGCCCACAGACUGCAUAUGCCCCAGGACAGCUGUGAAGGUGACCCAAUACAAAAUCGUAAACUAACUUAAAACCAUUAAGGGUUUUUGUUUUGUUGUUGUUUGCUGGCUUUUUGUUUUUUGGGUUGGUUUUCUUUUUCUUUCUUUCUUUUUUCUCUUGCGGUCGCACUAGUGUGGAAUUCUCGGGUGUCAAGG
B8: ENSMUSG00000029636.428|Wasf3 (ssRNA)
RNA: GGGAGUUCUACAGUCCGACGAUCGCUUCGAUAUCCGCAUGCUAGUGGAUGGGUGGGUGGAUACAUGGAUGAGUGGAUGGGUGGAUUGGUGGGUGAGUGGAUAGGUGAAUGGAUGAUAGGUGGUGGAUGGUUGAGUGGGUGGAUUCAUGAUGGAUGGAUGGAUGGAUGGAUGGAUGGAUGGAUGGAUGAGUGGAUGGAUAAUAGGUUGAUGGGUGGAUAGGUAGAUGAGUGAAUAGAUAGAUAUAGAUCAGUGGGAGGAUUGGAAAGUAGGUGAAUGAAUGGAUGGCAGAUAGAUGGAUCAAUUCUCUUGCGGUCGCACUAGUGUGGAAUUCUCGGGUGUCAAGG
B9: ENSMUSG00000029636.430|Wasf3 (ssRNA)
RNA: GGGAGUUCUACAGUCCGACGAUCGCUUCGAUAUCCGCAUGCUAGUGGAUACAUGGAUGAGUGGAUGGGUGGAUUGGUGGGUGAGUGGAUAGGUGAAUGGAUGAUAGGUGGUGGAUGGUUGAGUGGGUGGAUUCAUGAUGGAUGGAUGGAUGGAUGGAUGGAUGGAUGGAUGGAUGAGUGGAUGGAUAAUAGGUUGAUGGGUGGAUAGGUAGAUGAGUGAAUAGAUAGAUAUAGAUCAGUGGGAGGAUUGGAAAGUAGGUGAAUGAAUGGAUGGCAGAUAGAUGGAUCAAUUACAGAUGGAUGGCUCUUGCGGUCGCACUAGUGUGGAAUUCUCGGGUGUCAAGG
B10: ENSMUSG00000029636.427|Wasf3 (ssRNA)
RNA: GGGAGUUCUACAGUCCGACGAUCGCUUCGAUAUCCGCAUGCUAAGCUAGGUGGAUGGGUGGGUGGAUACAUGGAUGAGUGGAUGGGUGGAUUGGUGGGUGAGUGGAUAGGUGAAUGGAUGAUAGGUGGUGGAUGGUUGAGUGGGUGGAUUCAUGAUGGAUGGAUGGAUGGAUGGAUGGAUGGAUGGAUGGAUGAGUGGAUGGAUAAUAGGUUGAUGGGUGGAUAGGUAGAUGAGUGAAUAGAUAGAUAUAGAUCAGUGGGAGGAUUGGAAAGUAGGUGAAUGAAUGGAUGGCAGAUAGAUGGACUCUUGCGGUCGCACUAGUGUGGAAUUCUCGGGUGUCAAGG

This note sets out measurements from paper PMC12864922, “TDP-43 directly inhibits mRNA accumulation in neurites through modulation of mRNA stability”.

Whole data set: some 9,900 sequences, median “r (bound/input frequency ratio)” near 0.7, cut for the highest 2% near 6.5. The entries come from a sample that favours the highest values as a whole.

Sequence of TDP-43 (Q13148 whole entry): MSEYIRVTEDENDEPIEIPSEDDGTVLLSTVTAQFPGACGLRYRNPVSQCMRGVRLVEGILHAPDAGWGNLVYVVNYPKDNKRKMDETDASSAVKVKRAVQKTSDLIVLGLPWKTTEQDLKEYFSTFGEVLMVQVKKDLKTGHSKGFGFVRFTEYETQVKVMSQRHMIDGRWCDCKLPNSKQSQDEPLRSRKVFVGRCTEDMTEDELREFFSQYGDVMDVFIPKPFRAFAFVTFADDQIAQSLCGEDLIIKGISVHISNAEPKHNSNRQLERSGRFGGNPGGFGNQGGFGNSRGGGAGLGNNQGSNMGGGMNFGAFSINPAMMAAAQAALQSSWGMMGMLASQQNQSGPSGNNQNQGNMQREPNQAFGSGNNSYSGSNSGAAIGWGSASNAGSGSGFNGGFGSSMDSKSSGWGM

The assay addresses TDP-43 (Homo sapiens, UniProt Q13148 1-414). The experiment in a line: RNA Bind-n-Seq with designed 260-mer pool; 25 mM Tris-HCl, 150 mM KCl, 3 mM MgCl2, BSA (printed 500 mg/mL), 20 units/mL SUPERase IN; pH not stated; 500 nM RNA pool, 1 h, 4 C; TDP-43 5, 50, 500 nM; high values mean tight binding. To be noted: protein: recombinant; tags: SBP (GST cleaved off with PreScission; pGEX-GST-SBP). An outline of the steps:
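Recombinant SBP-tagged TDP-43 at 5, 50 or 500 nM was captured on streptavidin beads, then incubated 1 h at 4 °C with 500 nM of an in vitro-transcribed 260-nt 3′ UTR oligo pool in 25 mM Tris-HCl, 150 mM KCl, 3 mM MgCl2, BSA and SUPERase IN. Bound RNA was washed, eluted with biotin, reverse transcribed, PCR-amplified and sequenced. Binding is R, each oligo's mapped-read-normalized abundance in the bound sample divided by its abundance in input. Duplicates used two independent protein batches.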
On to B1, for which the binding signal was 3.92 R (bound/input frequency ratio).

Regarding B2, the binding signal was 0.335 R (bound/input frequency ratio). As for B3, the figure is 0.602 R (bound/input frequency ratio); as for B4, 0.304 R (bound/input frequency ratio). As for B5, the figure is 4.99 R (bound/input frequency ratio); as for B6, 1.22 R (bound/input frequency ratio). Consider B7, for which the binding signal is 0.54 R (bound/input frequency ratio). As for B8, the figure is 8.28 R (bound/input frequency ratio); as for B9, 4.31 R (bound/input frequency ratio); as for B10, 4.15 R (bound/input frequency ratio).
